In PubChem BioAssay AID588405 (Sanford-Burnham Center for Chemical Genomics, 2011):
Out of some 360,000 compounds screened, about 6,200 (1.7%) were called active.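 The calls were made as follows: active = inhibition of at least 50% at 20 µM; inactive = the rest.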 Many of the other results were omitted from the sample, so actives are more common in it than they were.

Assay: inhibition of PEG-3 promoter activity – cell-based, HeLa, luciferase luminescence, primary screen (AID 588405)
Settings: HeLa PEG-Prom luciferase reporter, overnight, at 20 µM, hits give high values

SMILES	inhibition
CCc1ccc(-n2c(SCc3cc(=O)n4cc(Br)ccc4n3)nc3[nH]ncc3c2=O)cc1	54.1% (active)
CCC(=O)N1CCC(C)(C(=O)Nc2cc(OC)c(OC)c(OC)c2)C1 (stereo not drawn)	-5.88% (inactive)
CC1(C(=O)NCc2ccc3c(c2)OCO3)CCN1CCc1ccccc1 (stereo not drawn)	-5.32% (inactive)
c1ccc2c(CCN3CCNC[C@H]3Cc3cccc4ccccc34)cccc2c1	-8.29% (inactive)
Cc1ccc(-n2c(SCC(=O)N/N=C/C=C/c3ccccc3[N+](=O)[O-])nc3ccccc3c2=O)cc1	6.9% (inactive)
CCOc1ccc(-c2nc(N)ncc2-c2ccccc2OC)c(O)c1	1.53% (inactive)
c1ccc(C[C@H]2CNCCN2CCC23CC4CC(CC(C4)C2)C3)cc1	96.8% (active)
O=C1C=C(c2ccc(Cl)cc2)C(=O)N1Nc1ccccc1	105% (active)
CC(NCC(=O)Nc1ccccc1C(=O)NC1CC1)c1ccccc1Cl (stereo not drawn)	6.43% (inactive)
O=C(CN1C(=O)NC2(CCOc3ccccc32)C1=O)NCc1ccc(F)cc1 (stereo not drawn)	20.2% (inactive)
CCN1CCN(CCNC(=O)c2ccc3c(c2)NC(=O)/C(=C\c2cccc(Cl)c2)S3)CC1	99.5% (active)
O=CNc1cc(-c2ccc(C(=O)N3CCOCC3)cc2)cn2c(-c3ccc(F)cc3)cnc12	38.7% (inactive)
CC(=O)C12CC(C)=C(C)CC1CC1C3CCC4=CC(=O)CCC4(C)C3CCC12C (stereo not drawn)	14% (inactive)
Cc1cc2oc(=O)cc(CN(C)Cc3ccccc3)c2cc1Cl	-133% (inactive)
O=c1c2ccccc2ncn1/N=C/c1ccccc1	-247% (inactive)
COC(=O)CNC(c1ccccc1Cl)c1cc(Br)ccc1NC(=O)CCN1CCOCC1 (stereo not drawn)	20.5% (inactive)
NC(=O)CC[C@@H]1NC(=O)[C@H](CO)NC(=O)c2cc([N+](=O)[O-])cc(I)c2NCC[C@@H](C(N)=O)NC1=O	4.02% (inactive)
CCOC(=O)C1=CC[C@@H](c2ccccc2)N(S(=O)(=O)c2ccc(C)cc2)[C@H]1c1cccc(OC)c1	14.6% (inactive)
CC(C)(C)C(=O)NC(NC(=S)Nc1ccc(S(N)(=O)=O)cc1)C(Cl)(Cl)Cl (stereo not drawn)	17% (inactive)
CCOC(=O)C1=CCC2C(=O)N(Cc3ccccc3)C(=O)C12 (stereo not drawn)	-14.8% (inactive)
COCCCNC(=S)N(CCN(C)C)Cc1cc2cc3c(cc2[nH]c1=O)OCCO3	2.51% (inactive)
Cc1cccc2cc(CN(Cc3cccs3)C(=S)NCc3ccco3)c(=O)[nH]c12	4.8% (inactive)
CCCCNC(=O)C(C)N(CCN(C)C)C(=O)CCCCCN1C(=O)NC(c2ccc(Cl)cc2)C(C(=O)OCc2ccccc2)=C1C (stereo not drawn)	91.8% (active)
COc1ccccc1Nc1ncnc2c1oc1ccccc12	-388% (inactive)

SMILES	inhibition
O=C(NCCO)c1cccc(-c2cccc3nccn23)c1	-16.2% (inactive)
CCNC(=O)C1(C)CCN(Cc2ccc(C(=O)OCC)o2)C1 (stereo not drawn)	2.73% (inactive)
CC(=O)Nc1ccc(C=CC(=O)c2ccc([N+](=O)[O-])cc2)cc1	4.26% (inactive)
COc1cc(CNc2ncnc3c2ncn3[C@H]2CN(Cc3cccs3)C[C@@H](CO)O2)cc(OC)c1OC	10.1% (inactive)
CCc1cccc(C)c1NC(=S)N(CCCN1CCN(C)CC1)Cc1cccs1	12% (inactive)
C/C(=N\NC(=O)Cc1ccccc1[N+](=O)[O-])c1cccnc1	17.7% (inactive)
CCCC(O)(c1ccc(OC)cc1)C(CN(C)C)c1ccccc1 (stereo not drawn)	7.67% (inactive)
NCCCNC(=S)NCCCN(Cc1ccc(Cl)cc1)c1ccc(Br)cn1	85.8% (active)
CC(=O)Nc1ccc(-c2csc(NC(=O)Nc3ccccc3)n2)cc1	102% (active)
COc1ccc(NC(=O)C(Br)C(C)C)cc1 (stereo not drawn)	-6.38% (inactive)
O=C(CSc1ncnc2scc(-c3ccccc3)c12)NCc1ccc2c(c1)OCO2	26.7% (inactive)
O=C(c1[nH]ncc1-c1ccc(Cl)cc1)C1CO1 (stereo not drawn)	52% (active)
CCc1ccc(CNC(=O)C2CC(=O)N(CCc3ccc(C)cc3)C2)cc1 (stereo not drawn)	7.77% (inactive)
CCCCC(=O)N(C)c1c(CC)nc2c(OCc3ccc(Cl)cc3Cl)cccn12	39% (inactive)
O=S(=O)(Nc1cccc(-n2cnnn2)c1)c1cnc(Cl)c(Cl)c1	3.56% (inactive)
O=C(NCC1CCN(Cc2ccccc2Cl)CC1)Nc1cccc(Cl)c1	27.8% (inactive)
CC(C)(C)c1ccc(C(=O)NCC(=O)OCN2C(=O)c3ccccc3C2=O)cc1	-11.7% (inactive)
COc1ccc(CC(N)c2csc(NC(=O)NC(c3ccccc3)c3ccccc3)n2)cc1 (stereo not drawn)	96.6% (active)
Cc1nc2c(-c3ccccc3)c(C)[nH]n2c(=O)c1Cl	13.1% (inactive)
Cc1ccc(C(=O)N/C(=C\c2ccc(F)cc2)C(=O)NCCN2CCOCC2)cc1	-0.33% (inactive)
Cc1nc(C(F)(F)F)ccc1C(=O)N1CCC1(C)C(=O)NS(=O)(=O)c1ccccc1 (stereo not drawn)	11.6% (inactive)
FC(F)(F)Oc1ccccc1C(c1nnnn1C1CCCCC1)N1CCN(C/C=C/c2ccccc2)CC1 (stereo not drawn)	-12.9% (inactive)
Cc1cc(C(=O)N2CCCC2(C)C(=O)O)c(C)o1 (stereo not drawn)	-4.99% (inactive)
COc1ccccc1N(CCOc1ccccc1)S(=O)(=O)c1ccccc1	18.4% (inactive)

SMILES	inhibition
CC(=O)N1CCN(Cc2cc(=O)oc3cc(C)ccc23)CC1	-2.53% (inactive)
CC1(c2cccc([N+](=O)[O-])c2)CC(C)(C)N(C(=O)c2ccccc2)c2ccccc21 (stereo not drawn)	34.9% (inactive)
CN(CCO)C(=O)c1nc[nH]c1C(=O)N(C)Cc1ccccc1	-1.65% (inactive)
CCOC(=O)/C(=C\c1ccc([N+](=O)[O-])cc1)C(=O)c1cc(C(C)=O)c(Nc2ccccc2)s1	106% (active)
CCCn1c2ccccc2c2cnn(CC(=O)NCCCN3CCCCC3CC)c(=O)c21 (stereo not drawn)	17.1% (inactive)
CC1(C(=O)O)CCN1C(=O)/C=C/c1ccccc1 (stereo not drawn)	-2.65% (inactive)
CCOc1ccc(-n2c(SCC(=O)NC3CCS(=O)(=O)C3)nnc2-c2cccnc2)cc1 (stereo not drawn)	-3.16% (inactive)
NC(c1ccccc1)c1csc(NC(=O)Nc2cccc(C(F)(F)F)c2)n1 (stereo not drawn)	113% (active)
O=C(Nc1ccc(S(=O)(=O)Nc2nccs2)cc1)c1cc(-c2ccncc2)nc2ccccc12	11.9% (inactive)
Cc1noc(C)c1C(=O)NCC1COc2ccccc2O1 (stereo not drawn)	15.8% (inactive)
O=S1(=O)CCN(C2CCCCCCCCCCC2)CC1	0.61% (inactive)
Cc1ccccc1C(CC(=O)c1cccs1)C(C#N)C#N (stereo not drawn)	98.4% (active)
CCCC[C@@H]1CN=C(N)N1CCCC	6.54% (inactive)
COc1ccc2c(c1)c(=Cc1ccc(N(C)C)cc1)c1cc(-c3ccccc3)[n+](C)n12	104% (active)
O=C(NCC1CCCO1)c1cc2c([nH]c3ccccc32)c(-c2ccc(F)cc2)n1 (stereo not drawn)	61.3% (active)
CN(c1ccccc1)S(=O)(=O)c1cc(C(=O)Nc2nc3ccccc3[nH]2)ccc1Cl	5.63% (inactive)
CC(=O)N(Cc1cc(=O)[nH]c2ccccc12)c1ccc(C)cc1C	23.2% (inactive)
COC(=O)c1ccc(COc2ccc(/C=C/C(=O)c3ccc(OC)c(CSCC(=O)O)c3)cc2OC)cc1	-5.11% (inactive)
Cc1cccc(C)c1-n1nnnc1C(CCc1ccccc1)N1CCN(C/C=C/c2ccccc2)CC1 (stereo not drawn)	4.21% (inactive)
NC(c1csc(NC(=O)Nc2cccc(C(F)(F)F)c2)n1)C1CCCCC1 (stereo not drawn)	111% (active)
CCOC(=O)C(=Cc1ccccc1)C(=O)c1ccccc1	103% (active)
CC(=O)c1ccc(-c2cnc3c(NC=O)cc(-c4cccc(NS(C)(=O)=O)c4)cn23)cc1	48.1% (inactive)
CC1(C(=O)NCc2cccc3ccccc23)CCN1Cc1ccc(-c2ccccc2)o1 (stereo not drawn)	21.9% (inactive)
O=C(c1ccc(F)cc1)c1c[nH]c(C(=O)NCc2cccnc2)c1	18% (inactive)

SMILES	inhibition
CN(c1ccc2nc3ccccc3c(=O)n2n1)C1CCCCC1	81.5% (active)
COC(=O)/C=C\C(=O)Nc1cccc([N+](=O)[O-])c1	106% (active)
Fc1ccccc1COc1ccccc1CNCc1ccncc1	18.9% (inactive)
CCOP(=O)(OCC)C(Cc1ccccc1)N=C(c1ccccc1)c1ccccc1 (stereo not drawn)	41.3% (inactive)
CCNC(=O)C1(C)CCN(C(=O)c2ccccc2)C1 (stereo not drawn)	-7.38% (inactive)
COc1cccc(C(NC(C)=O)c2nc(-c3ccccc3OC)cs2)c1 (stereo not drawn)	-8.65% (inactive)
CCOC(=O)N1CCN(C(=O)Cn2cnc3ccccc3c2=O)CC1	-3.74% (inactive)
CCOC(=O)C(C(=O)OCC)C(C#N)c1ccccc1 (stereo not drawn)	1.45% (inactive)
COc1ccccc1NC(=O)CCC(=O)N1CC(C)Oc2ccc(C)cc21 (stereo not drawn)	14.5% (inactive)
CC1CCCN(C(=O)CN2C(=O)c3ccccc3S2(=O)=O)C1 (stereo not drawn)	-95% (inactive)
NCCCCC(C(=O)O)N(C(=O)OCc1ccccc1)C(=O)OCc1ccccc1 (stereo not drawn)	5.74% (inactive)
CC1CC(=O)Nc2ccccc2N1S(=O)(=O)c1cccs1 (stereo not drawn)	10.5% (inactive)
CC(C)Oc1cc(F)ccc1-c1cc(C(=O)Nc2cccc(Cl)c2)[nH]n1	-14.2% (inactive)
Cc1cccc(NC(=O)CSC(N)=O)c1C	1.28% (inactive)
O=S(=O)(c1cccs1)N1CCN(Cc2ccccc2)CC1	0.76% (inactive)
CCC(C)Sc1nc2c(c(=O)[nH]c(=O)n2C)n1CC(O)COc1cccc2ccccc12 (stereo not drawn)	12.2% (inactive)
Cc1cc(Br)ccc1NC(=O)c1cnc(N2CCN(c3ccccn3)CC2)c2ccccc12	64.2% (active)
COc1cc(SC)ccc1C(=O)NNC(=O)C1COc2ccccc2O1 (stereo not drawn)	-36.6% (inactive)
O=C(NCC(=O)N1CCN(c2ccccc2F)CC1)c1cccs1	-57% (inactive)
CSc1ccc(CN2CCC2(C)C(=O)Nc2ccc(C)c(O)c2)cc1 (stereo not drawn)	-4.73% (inactive)
COc1cnc(-c2ccccn2)nc1Oc1ccc(C(C)(C)C)cc1	-4.72% (inactive)
